From publication PMC8384837, “Expanding the binding specificity for RNA recognition by a PUF domain” come the findings set out here.

Where a chain is given by its changes, count along the chain named.

What all share (assay): yeast three-hybrid, YBZ-1, SC-Leu-His + 0.5 mM 3-AT, 4 days
Holding throughout (conditions): tags: N-Gal4 AD-HA kept; label: inside an RPR1-promoter hybrid RNA with tandem MS2 sites; ssRNA

One assay has as its target PUM1 PUF domain R5-LWG (Homo sapiens, UniProt Q14671 828-1176, C1007L;R1008W;Q1011G). A digest of the protocol:
(§1)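 Pumilio-1 PUF domain libraries, randomized (NNK) at the three base-contacting residues of each repeat, were co-expressed with matching RNA elements from a centromeric plasmid in strain YBZ-1 (LexA–MS2 coat fusion, HIS3 reporter). Transformants were plated on SC-Leu (input) and SC-Leu-His + 0.5 mM 3-AT (selection) for four days, and repeat regions were PCR-amplified and Illumina-sequenced. The interaction score is the log2 change in variant frequency from input to selection, with pseudocount 1 where absent.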

A further assay addresses T1, PUM1 PUF domain R6-CHC (Homo sapiens, UniProt Q14671 828-1176, N1043C;Y1044H;Q1047C).
T1 sequence: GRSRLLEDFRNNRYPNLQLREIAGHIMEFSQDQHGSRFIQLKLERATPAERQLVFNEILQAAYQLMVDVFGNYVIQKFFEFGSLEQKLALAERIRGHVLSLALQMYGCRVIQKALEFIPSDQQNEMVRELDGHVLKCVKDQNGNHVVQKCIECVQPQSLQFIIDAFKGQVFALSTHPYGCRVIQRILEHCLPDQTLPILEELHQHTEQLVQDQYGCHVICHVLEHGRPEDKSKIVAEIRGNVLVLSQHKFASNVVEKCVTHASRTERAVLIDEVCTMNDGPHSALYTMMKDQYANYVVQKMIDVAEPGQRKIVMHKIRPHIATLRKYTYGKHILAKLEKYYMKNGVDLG
In short, it runs like this:
as §1

A further assay deals with PUM1 PUF domain R8-KWA (Homo sapiens, UniProt Q14671 828-1176, N1122K;Y1123W;Q1126A). A digest of the protocol: as §1
In the next assay the target is PUM1 PUF domain R5-QLR (Homo sapiens, UniProt Q14671 828-1176, C1007Q;R1008L;Q1011R). In short, it runs like this:
as §1

A further assay has as its target PUM1 PUF domain R3-FSE (Homo sapiens, UniProt Q14671 828-1176, C935F;R936S;Q939E). In short, it runs like this:
as §1

The target in the next assay is PUM1 PUF domain R3-MWS (Homo sapiens, UniProt Q14671 828-1176, C935M;R936W;Q939S). In short, it runs like this: as §1
The next assay deals with PUM1 PUF domain R8-YWK (Homo sapiens, UniProt Q14671 828-1176, N1122Y;Y1123W;Q1126K). A digest of the protocol: as §1
For a further assay, the target named is T2, PUM1 PUF domain R6-CYL (Homo sapiens, UniProt Q14671 828-1176, N1043C;Q1047L).
T2 sequence: T1 sequence with H217Y, C220L
A digest of the protocol:
as §1

In another assay the target is T3, PUM1 PUF domain R6-CYI (Homo sapiens, UniProt Q14671 828-1176, N1043C;Q1047I).
T3 sequence: T1 sequence with H217Y, C220I
A digest of the protocol:
as §1

The target in another assay is PUM1 PUF domain R7-RVI (Homo sapiens, UniProt Q14671 828-1176, S1079R;N1080V;E1083I). A digest of the protocol:
as §1

For a further assay, the target named is T4, PUM1 PUF domain R6-MWE (Homo sapiens, UniProt Q14671 828-1176, N1043M;Y1044W;Q1047E).
T4 sequence: T1 sequence with C216M, H217W, C220E
In short, it runs like this: as §1

Another assay deals with PUM1 PUF domain R1-RGQ (Homo sapiens, UniProt Q14671 828-1176, S863R;R864G). In short, it runs like this:
as §1

A further assay concerns the target PUM1 PUF domain R1-KGR (Homo sapiens, UniProt Q14671 828-1176, S863K;R864G;Q867R). A digest of the protocol: as §1

PUM1 PUF domain R1-KGR, sequence (Q14671 828-1176 S863K/R864G/Q867R): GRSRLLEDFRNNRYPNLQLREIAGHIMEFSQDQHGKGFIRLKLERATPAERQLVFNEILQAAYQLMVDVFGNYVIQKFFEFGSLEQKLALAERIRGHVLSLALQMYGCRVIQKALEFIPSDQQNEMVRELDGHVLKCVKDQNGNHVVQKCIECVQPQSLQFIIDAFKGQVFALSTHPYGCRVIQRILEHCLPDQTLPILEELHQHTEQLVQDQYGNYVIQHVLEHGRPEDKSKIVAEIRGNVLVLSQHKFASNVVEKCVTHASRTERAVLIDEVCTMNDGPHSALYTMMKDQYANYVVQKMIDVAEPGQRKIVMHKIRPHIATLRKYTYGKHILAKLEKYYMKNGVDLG

Consider “GGCUAGAACUAGUGGAUCCCCCGGCGCCCGGCGGCUCGAGCCCGGGUAAGUGUAAAUAGUCUGCAUGCCGCCGGGCGCCAUGCCUGCAGGUCGACUCUAGAAAACAUG”, for which the binding signal is 2.19 log2 enrichment (interaction score) in the assay with PUM1 PUF domain R5-LWG, 3.57 log2 enrichment (interaction score) with PUM1 PUF domain R6-CHC and 2.67 log2 enrichment (interaction score) in the assay with PUM1 PUF domain R8-KWA.

As for “GGCUAGAACUAGUGGAUCCCCCGGCGCCCGGCGGCUCGAGCCCGGGUAAGUGUUAAUAGUCUGCAUGCCGCCGGGCGCCAUGCCUGCAGGUCGACUCUAGAAAACAUG”, the binding signal with PUM1 PUF domain R5-LWG was 3.88 log2 enrichment (interaction score); with PUM1 PUF domain R5-QLR it was 0.88 log2 enrichment (interaction score).

As for “GGCUAGAACUAGUGGAUCCCCCGGCGCCCGGCGGCUCGAGCCCGGGUAAGUGUAAGUAGUCUGCAUGCCGCCGGGCGCCAUGCCUGCAGGUCGACUCUAGAAAACAUG”, the results for the binding signal in the assay with PUM1 PUF domain R3-FSE and with PUM1 PUF domain R3-MWS were 3.22 log2 enrichment (interaction score) and 5.62 log2 enrichment (interaction score), respectively.

As to “GGCUAGAACUAGUGGAUCCCCCGGCGCCCGGCGGCUCGAGCCCGGGUAAGCGUAAAUAGUCUGCAUGCCGCCGGGCGCCAUGCCUGCAGGUCGACUCUAGAAAACAUG”, the binding signal with PUM1 PUF domain R8-YWK is 2.04 log2 enrichment (interaction score); in the assay with PUM1 PUF domain R8-KWA, 3.8 log2 enrichment (interaction score).

On to “GGCUAGAACUAGUGGAUCCCCCGGCGCCCGGCGGCUCGAGCCCGGGUAAGUGAAAAUAGUCUGCAUGCCGCCGGGCGCCAUGCCUGCAGGUCGACUCUAGAAAACAUG”, for which the binding signal in the assay with PUM1 PUF domain R6-CYL was 5.18 log2 enrichment (interaction score); with PUM1 PUF domain R6-CYI it was 5.81 log2 enrichment (interaction score).

Regarding “GGCUAGAACUAGUGGAUCCCCCGGCGCCCGGCGGCUCGAGCCCGGGUAAGUUUAAAUAGUCUGCAUGCCGCCGGGCGCCAUGCCUGCAGGUCGACUCUAGAAAACAUG”, in the assay with PUM1 PUF domain R7-RVI, the binding signal was 2.39 log2 enrichment (interaction score).

Turning to “GGCUAGAACUAGUGGAUCCCCCGGCGCCCGGCGGCUCGAGCCCGGGUAAGUGGAAAUAGUCUGCAUGCCGCCGGGCGCCAUGCCUGCAGGUCGACUCUAGAAAACAUG”, the binding signal with PUM1 PUF domain R6-MWE was 4.52 log2 enrichment (interaction score).

With “GGCUAGAACUAGUGGAUCCCCCGGCGCCCGGCGGCUCGAGCCCGGGUAAGUGUAAAUUGUCUGCAUGCCGCCGGGCGCCAUGCCUGCAGGUCGACUCUAGAAAACAUG”, the binding signal is 2.29 log2 enrichment (interaction score) with PUM1 PUF domain R1-RGQ and 4.34 log2 enrichment (interaction score) with PUM1 PUF domain R1-KGR.
